From PubChem BioAssay (NCATS)
Inconclusive results are not listed. Calls of active or inactive are those of the source. The call rests on the fitted dose curve; in most records, active means well fitted inhibition curve with a large enough effect; inconclusive means small, poorly fitted or top-dose-only effect; inactive means flat fitted curve, though single readings scatter.

Tests used:
CRL-7250 = normal cell line; test: Cytotoxic Profiling of Annotated Libraries Using Quantitative High-Throughput Screening (AID 1296008); conditions: Five cell lines viability, CellTiter-Glo ATP luminescence, 48-72 h; max response: hits give low values; on max response: on the % scale 0 is the no-effect control and ±100 the full control effect
Method in brief: (§1)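 Cells exposed to compounds for 48 or 72 hr at 37 degrees Celsius. Viability read as ATP-coupled luminescence with CellTiter-Glo after 10 min at room temperature.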

HaCat [1] = test: as above; conditions: Five cell lines viability, CellTiter-Glo ATP luminescence, 48-72 h; max response: hits give low values
Method in brief: as §1

KB-3-1 = test: as above; conditions: Five cell lines viability, CellTiter-Glo ATP luminescence, 48-72 h; max response: hits give low values
Method in brief: as §1

NIH3T3 = test: as above; conditions: Five cell lines viability, CellTiter-Glo ATP luminescence, 48-72 h; max response: hits give low values
Method in brief: as §1

HACAT [2] = test: qHTS assay to identify novel small-molecules to repurpose for Merkel cell carcinoma treatment (AID 1296009); conditions: MCC and control cell lines, CellTiter-Glo viability, 72 h; at 44.8 µM (top of the series) unless noted
Method in brief: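 Cells were incubated with compound for 72 hr at 37 degree celsius before CellTiter-Glo addition. Luminescence was normalized with no-cell wells as full cytotoxicity and DMSO as baseline.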

Measured: max response
Further: nearly all actives have a fitted effect of over 60% in size.

CC(=O)O[C@@H]1CC[C@@]2(C)[C@H](CC[C@@H]3[C@@H]2C[C@H](OC(C)=O)[C@]2(C)[C@@H](C(C)=O)CC[C@@H]32)C1
inactive: CRL-7250 -9.5% | HaCat [1] | KB-3-1 -28.9% | NIH3T3 -22.7% | HACAT [2]

O=C(Nc1ccn(Cc2ccc(O)cc2C(F)(F)F)n1)c1c(F)cccc1F
inactive: CRL-7250 -7.76% | HaCat [1] | KB-3-1 -23.9% | NIH3T3 | HACAT [2]

Cc1cc2c(N3CCCC3)nc(N3CCCC3)nc2n1C
inactive: CRL-7250 1.58% | HaCat [1] | KB-3-1 -0.182% | NIH3T3 -2.11% | HACAT [2]

C=C(C)C1CCC2(C(=O)O)CCC3(C)C(CCC4C5(C)C(C=O)C(O)C(C)(C)C5CCC43C)C12 (stereo not given)
inactive: CRL-7250 -7.47% | HaCat [1] | KB-3-1 | NIH3T3 0.383% | HACAT [2] inactive [at 17.4 µM]

CCCC(=O)C1(c2ccccc2)CCN(C(=O)[C@@H](Cc2ccc(OC)cc2)NC(=O)[C@@H](N)Cc2cncn2C)CC1
inactive: CRL-7250 3.05% | HaCat [1] | KB-3-1 -9.44% | NIH3T3 -0.497% | HACAT [2]

Cc1cc(C)c(-n2cc(C)c3c(Cl)nc(C)nc32)c(C)c1
inactive: CRL-7250 -11.1% | HaCat [1] | KB-3-1 -3.82% | NIH3T3 -6% | HACAT [2]

CCCN1CCC=C(c2cc(-c3ccc(C)cc3)no2)C1
inactive: CRL-7250 | HaCat [1] | KB-3-1 9.64% | NIH3T3 | HACAT [2]

C=C1C(OC2OC(CO)C(O)C(O)C2O)CC2C(C)(C)C(O)CCC2(C)C1CC/C(C)=C\COC(=O)CC(=O)O (stereo not given)
inactive: CRL-7250 -0.672% | HaCat [1] | KB-3-1 | NIH3T3 3.9% | HACAT [2] inactive [at 17.4 µM]

C=C1CCCC2(C)CCC(C(C)(C)OC3OC(C)C(O)C(O)C3OC(=O)/C(C)=C\C)CC12 (stereo not given)
inactive: CRL-7250 3.11% | HaCat [1] | KB-3-1 -8.14% | NIH3T3 | HACAT [2] inactive [at 17.4 µM]

Cc1cc(C)c(S(=O)(=O)n2cc(C)cc2C)c(C)c1
inactive: CRL-7250 -3.09% | HaCat [1] | KB-3-1 2.85% | NIH3T3 | HACAT [2]

CC1(C)CC[C@]2(C(=O)O)[C@H](O)C[C@]3(C)C(=CCC4[C@@]5(C)CC[C@H](O[C@@H]6O[C@H](CO[C@@H]7OC[C@H](O)[C@H](O)[C@H]7O[C@@H]7OC[C@H](O)[C@H](O)[C@H]7O)[C@@H](O)[C@H](O)[C@H]6O)C(C)(C)C5CC[C@]43C)[C@@H]2C1 (stereo not given in full)
inactive: CRL-7250 | HaCat [1] | KB-3-1 | NIH3T3 -3.93% | HACAT [2] inactive [at 9.27 µM]

CC(=O)C=C=C1C(C)(C)CC(O)CC1(C)O[C@@H]1O[C@H](CO[C@H]2OC[C@](O)(CO)[C@H]2O)[C@@H](O)[C@H](O)[C@H]1O (stereo not given in full)
inactive: CRL-7250 -2.66% | HaCat [1] | KB-3-1 | NIH3T3 1.53% | HACAT [2] inactive [at 17.4 µM]

O=S(=O)(N[C@H]1CCCC[C@@H]1N1CCOCC1)c1ccc(Cl)cc1
inactive: CRL-7250 -16% | HaCat [1] | KB-3-1 1.51% | NIH3T3 | HACAT [2]

CC(=O)O[C@H]1[C@@]2(O)C[C@H](C)[C@H](OC(=O)c3ccccc3)[C@@H]2[C@@H](OC(=O)CO)[C@]2(OC(C)=O)C[C@H]3C(=O)C(C)(C)C[C@@H]3[C@@]1(C)[C@H]2OC(C)=O
inactive: CRL-7250 -5.8% | HaCat [1] | KB-3-1 -0.153% | NIH3T3 1.84% | HACAT [2] inactive [at 17.4 µM]

CCCNCCc1ccc(NS(=O)(=O)c2ccc(OC(F)(F)F)cc2)cc1
inactive: CRL-7250 -2.99% | HaCat [1] | KB-3-1 -2.39% | NIH3T3 | HACAT [2]

CC1OC(=O)C[C@@H]2C(C(=O)O)=CO[C@@H](O[C@H]3O[C@H](CO)[C@@H](O)[C@H](O)[C@H]3O)[C@H]12 (stereo not given in full)
inactive: CRL-7250 -4.73% | HaCat [1] | KB-3-1 | NIH3T3 | HACAT [2]

CC12CCC3C1C(c1c(cc(O)c(C(=O)c4ccccc4)c1O)O2)C3(C)C (stereo not given)
inactive: CRL-7250 3.27% | HaCat [1] | KB-3-1 -20.8% | NIH3T3 -2.16% | HACAT [2]

C=C1CC[C@@H](O)[C@]2(C)CC[C@H]3C(=C)C(=O)O[C@@H]3[C@@H]12
inactive: CRL-7250 -3.82% | HaCat [1] | KB-3-1 | NIH3T3 -16.6% | HACAT [2]

N[C@@H]1c2cccnc2[C@H](OC(=O)N2CCC(n3c(=O)[nH]c4ncccc43)CC2)CC[C@H]1c1cccc(F)c1F
inactive: CRL-7250 -0.901% | HaCat [1] | KB-3-1 4.19% | NIH3T3 | HACAT [2]

O=C(c1cc(Cc2n[nH]c(=O)c3ccccc23)ccc1F)N1CCCNCC1
inactive: CRL-7250 0.306% | HaCat [1] | KB-3-1 | NIH3T3 0.0332% | HACAT [2]

C=C1C(=O)O[C@@H]2/C=C(\CO)CC/C=C(\CO)[C@H](OC(C)=O)C(OC(=O)C(C)CC)C12 (stereo not given in full)
inactive: CRL-7250 -5.38% | HaCat [1] | KB-3-1 | NIH3T3 -1.91% | HACAT [2] inactive [at 17.4 µM]

O=S1(=O)CCN(Cc2cc(NCC3CCOCC3)c3[nH]c(-c4ccccc4)cc3c2)CC1
inactive: CRL-7250 -9.27% | HaCat [1] | KB-3-1 4.46% | NIH3T3 -21.1% | HACAT [2]

C=C(C)[C@@H]1CC[C@]2(C(=O)O)CC[C@]3(C(=O)O)[C@H](CCC4[C@@]5(C)CCC(=O)C(C)(C)C5CC[C@]43C)C12 (stereo not given in full)
inactive: CRL-7250 -13.3% | HaCat [1] | KB-3-1 4.42% | NIH3T3 -2.4% | HACAT [2] inactive [at 17.4 µM]

C/C=C/C1=CC2=C(CO1)C(=O)C(C)(OC(=O)c1c(C)cc(O)cc1OC)C(O)C2 (stereo not given)
inactive: CRL-7250 3.73% | HaCat [1] | KB-3-1 2.17% | NIH3T3 1.21% | HACAT [2]

COC1=CC(=O)C=C(C)C12Oc1c(Cl)c(OC)cc(OC)c1C2=O (stereo not given)
inactive: CRL-7250 0.695% | HaCat [1] | KB-3-1 | NIH3T3 -3.2% | HACAT [2]

CCCOc1ccc(S(=O)(=O)N2CCN(CCO)CC2)cc1-c1nc2c(CCC)cn(CC)c2c(=O)[nH]1
inactive: CRL-7250 -15% | HaCat [1] | KB-3-1 7.41% | NIH3T3 4.33% | HACAT [2]

COc1cc(C2OC(c3ccc(OC)c(OC)c3)C(C)C2C)ccc1O (stereo not given)
inactive: CRL-7250 -1.49% | HaCat [1] | KB-3-1 -5.2% | NIH3T3 -6.22% | HACAT [2]

COc1cc2nc(N3CCN(C(=O)COc4c(OC)cccc4C(C)C)CC3)nc(N)c2cc1OC
inactive: CRL-7250 1.78% | HaCat [1] | KB-3-1 8.96% | NIH3T3 | HACAT [2]

CC1OC2OC(=O)C3(C)CC4C5(CO5)C5=CC(=O)OC(C)(C)C5=CC(=O)C4(C)C(C1=O)C23 (stereo not given)
inactive: CRL-7250 -8.36% | HaCat [1] | KB-3-1 | NIH3T3 1.81% | HACAT [2] inactive [at 17.4 µM]

C[C@@H](NC(=O)C(=O)c1c[nH]c2ccc([N+](=O)[O-])cc12)c1ccccc1
inactive: CRL-7250 | HaCat [1] | KB-3-1 -11% | NIH3T3 3.7% | HACAT [2]

O=c1[nH]c2ccccc2n1CCN1CCN(c2cccc(C(F)(F)F)c2)CC1
inactive: CRL-7250 | HaCat [1] | KB-3-1 -13.2% | NIH3T3 | HACAT [2]

CC1=CC2/C=C(\C)CCC(O)C/C=C/C(=O)OC23C(=O)NC(CC(C)C)C3C1C (stereo not given)
inactive: CRL-7250 -1.17% | HaCat [1] | KB-3-1 | NIH3T3 | HACAT [2] inactive [at 17.4 µM]

CCC(C)C1NC(=O)C(Cc2ccccc2)NC(=O)C(CCCCCC(=O)C(O)CO)NC(=O)C2CCCCN2C1=O (stereo not given)
inactive: CRL-7250 -4.29% | HaCat [1] | KB-3-1 | NIH3T3 | HACAT [2] inactive [at 17.4 µM]

COC(=O)c1ccnc(-c2cc(C(=O)Nc3ccc(C4(N)CC4)cc3)ccn2)c1
inactive: CRL-7250 -5.77% | HaCat [1] | KB-3-1 -6.68% | NIH3T3 -5.19% | HACAT [2]

CNCCN1CCC(c2cc(CN(C)C(=O)c3cccc(Oc4ccccc4)c3)ccn2)CC1
inactive: CRL-7250 1.09% | HaCat [1] | KB-3-1 8.17% | NIH3T3 1.12% | HACAT [2] inactive [at 17.4 µM]

NC(=O)c1cccc2[nH]c(-c3ccc(C4CCCN4)cc3F)nc12 (stereo not given)
inactive: all assays above

CNCCCC1(c2ccccc2)OC(C)(C)c2ccccc21 (stereo not given)
inactive: CRL-7250 3.46% | HaCat [1] | KB-3-1 -1.28% | NIH3T3 | HACAT [2]

COc1ccc(NC(=O)c2ccc(-c3ccc(-c4nnc(C)o4)cc3C)cc2)cc1N1CCN(C)CC1
inactive: CRL-7250 2.13% | HaCat [1] inactive; activator | KB-3-1 2.03% | NIH3T3 -14.5% | HACAT [2] inactive; activator

C=C1CCC2C(C)(C(=O)O)CCCC2(C)C1CCC1=CCOC1=O (stereo not given)
inactive: CRL-7250 | HaCat [1] | KB-3-1 -6.84% | NIH3T3 | HACAT [2]

COc1ccc2cc(-c3cc(-c4cc(Cl)cc(Cl)c4)nn3C(C)c3ccc(C(=O)NCCC(=O)O)cc3)ccc2c1 (stereo not given)
inactive: CRL-7250 2.03% | HaCat [1] | KB-3-1 -23.8% | NIH3T3 | HACAT [2]

CCNC(=O)N1CCCN(c2ccc(C(=O)NCCc3ccc(Cl)cc3Cl)cc2NC(=O)c2cccc(Cl)c2)CC1
inactive: CRL-7250 -3.91% | HaCat [1] | KB-3-1 -2.47% | NIH3T3 2.92% | HACAT [2]

CC(=O)O[C@]1(C(C)=O)CC[C@H]2[C@@H]3CCC4=CC(=O)CCC4=C3[C@@H](c3ccc(N(C)C)cc3)C[C@@]21C
inactive: CRL-7250 | HaCat [1] | KB-3-1 -14.7% | NIH3T3 -1.52% | HACAT [2]

CC(C)(C)c1ccc(C(=O)Nc2cn3cc(-n4ccnc4)ccc3n2)cc1
inactive: CRL-7250 | HaCat [1] | KB-3-1 7.42% | NIH3T3 -1.43% | HACAT [2]

O=C(NC[C@H]1CN(c2ccc(N3CCOCC3=O)cc2)C(=O)O1)c1ccc(Cl)s1
inactive: CRL-7250 0.206% | HaCat [1] | KB-3-1 -11.5% | NIH3T3 -0.938% | HACAT [2]
